Measured values from PubChem BioAssay (EPA / NIEHS).
Records with an inconclusive call do not appear. The source made the active and inactive calls. Rule for the calls: active = hit-call score of the fitted dose curve at least 0.9, where 1 is the maximum; inconclusive = response in the unintended direction; inactive = score below 0.9.

target: PGR (gene 5241) (UniProt P06401); experiment: NVS_NR_hPR: NovaScreen (NVS) Nuclear Receptor Binding Assay for human Progestron Receptor (PR) (AID 2283360);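 note: active means loss of bound radioligand signal versus DMSO baseline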
Sequence (P06401 whole entry, looked up): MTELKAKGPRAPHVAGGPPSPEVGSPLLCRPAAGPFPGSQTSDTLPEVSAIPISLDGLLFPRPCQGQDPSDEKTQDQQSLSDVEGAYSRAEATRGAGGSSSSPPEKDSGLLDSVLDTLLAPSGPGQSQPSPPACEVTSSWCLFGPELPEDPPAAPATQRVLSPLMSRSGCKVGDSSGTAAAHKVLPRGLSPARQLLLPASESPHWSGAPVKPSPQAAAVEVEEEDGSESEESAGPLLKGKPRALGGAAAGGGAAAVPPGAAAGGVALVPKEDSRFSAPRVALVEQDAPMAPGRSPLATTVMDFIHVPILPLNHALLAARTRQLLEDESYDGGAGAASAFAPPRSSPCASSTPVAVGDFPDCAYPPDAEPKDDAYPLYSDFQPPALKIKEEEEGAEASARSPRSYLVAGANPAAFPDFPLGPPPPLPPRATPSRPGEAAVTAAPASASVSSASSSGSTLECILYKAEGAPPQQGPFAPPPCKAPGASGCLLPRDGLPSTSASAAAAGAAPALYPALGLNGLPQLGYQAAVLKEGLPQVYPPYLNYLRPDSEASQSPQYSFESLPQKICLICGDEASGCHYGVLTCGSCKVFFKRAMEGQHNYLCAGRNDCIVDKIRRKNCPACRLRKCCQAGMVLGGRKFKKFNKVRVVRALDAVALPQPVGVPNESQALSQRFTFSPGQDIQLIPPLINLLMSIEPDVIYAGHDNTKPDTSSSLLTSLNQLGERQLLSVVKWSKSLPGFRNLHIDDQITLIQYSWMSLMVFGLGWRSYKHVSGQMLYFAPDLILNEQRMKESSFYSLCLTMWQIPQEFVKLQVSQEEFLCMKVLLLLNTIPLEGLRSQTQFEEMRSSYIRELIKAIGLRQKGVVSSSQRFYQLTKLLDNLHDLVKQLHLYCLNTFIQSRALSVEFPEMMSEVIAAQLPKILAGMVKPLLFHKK
Description: NVS_NR_hPR is a biochemical, single-readout assay that uses extracted gene-proteins from T47D in a cell-free assay. Measurements were taken 18 hours after chemical dosing in a 96-well plate.NVS_NR_hPR is one of one assay component(s) measured or calculated from the NVS_NR_hPR assay. It is designed to make measurements of radioligand binding, a form of binding reporter, as detected with scintillation counting signals by Lysate-based radiodetection technology.Data from the assay component NVS_NR_hPR was analyzed into 1 assay endpoint. This assay endpoint, NVS_NR_hPR, was analyzed in the positive analysis fitting direction relative to DMSO as the negative control and baseline of activity. Using a type of binding reporter, loss-of-signal activity can be used to understand changes in the binding as they relate to the gene PGR. Furthermore, this assay endpoint can be referred to as a primary readout, because the performed assay has only produced 1 assay endpoint. To generalize the intended target to other relatable targets, this assay endpoint is annotated to the nuclear receptor intended target family, where the subfamily is steroidal.
Binding assays used specific radioligands (tritiated, iodinated) with non-radioactive competitive displacement ligands in agonist or antagonist protocols (as indicated) and various reference compounds and inhibitors to titrate specific binding to receptors and transporters. Most enzyme assays (CYPs, kinases, phosphatases, proteases, HDACs) used recombinant protein and specific substrates (fluorescence mostly, some colorimetric and radioactive) and inhibitors, followed by a biochemical separation of substrate and product. All assays for the biochemical HTS were initially run in duplicate at a single concentration (10 uM for CYP450 assays and 25 uM for all others). […] Each assay was run with positive and negative controls, and concurrent controls on every plate. The follow-up (secondary) screen tested active chemical-pairs in concentration series, as well as a few additional assays not tested in the primary screen, some selected negative inactives, and several cases re-run in the concentration series for confirmatory purposes.

| Structure (SMILES) | AC50 | outcome |
| --- | --- | --- |
| O=[N+]([O-])c1ccc(Nc2ccccc2)cc1 | 37.6 µM (active) | – |
| OC(Cc1ccccc1Cl)(Cn1[nH]cnc1=S)C1(Cl)CC1 (centres undefined) | – | inactive |
| CCOC(=O)C(SP(=S)(OC)OC)c1ccccc1 (centres undefined) | – | inactive |
| CCCCCCCCCCCCc1cccc(S(=O)(=O)O)c1 | 15.9 µM (active) | – |
| O=C(O)C1(c2ccc3c(c2)OC[C@H](Cc2ccc(-c4ccccc4)cc2)[C@H]3O)CCCC1 | – | inactive |
| Cc1cc(C(C)(C)c2ccc(O)c(C)c2)ccc1O | 23.3 µM (active) | – |
| O=c1oc2ccccc2c(O)c1C(CC(O)c1ccc(-c2ccc(Br)cc2)cc1)c1ccccc1 (centres undefined) | 23.9 µM (active) | – |
| O=C(N[C@H]1CN2CCC1CC2)c1ccc2c(c1)OCCO2 | – | inactive |
| CCOP(=O)(OCC)OC(=CCl)c1ccc(Cl)cc1Cl | 42.9 µM (active) | – |
| Clc1cccc(Cl)c1Cl | – | inactive |
| O=C1C=CC(=O)c2ccccc21 | 38.6 µM (active) | – |
| Cc1ccccc1OP(=O)(Oc1ccccc1)Oc1ccccc1 | – | inactive |
| Cc1ccccc1OP(=O)(Oc1ccccc1C)Oc1ccccc1C | – | inactive |
| C[C@]12CC[C@@H](O)C[C@@H]1CC[C@@H]1[C@@H]2CC[C@]2(C)C(=O)CC[C@@H]12 | – | inactive |
